Test results published in PubChem BioAssay (NCATS).
Inconclusive results are not listed. Entries that show only a call come without a potency. Calls of active or inactive are those of the source. Unless noted, calls come from the whole dose curve; as a rule, active = well fitted curve in the direction sought with a large enough effect; inconclusive = small, poorly fitted or top-dose-only effect, or another doubt; inactive = no such curve, though single readings can be large; an effect the other way counts as inactive or inconclusive.

Experiments:
[1] = molecular target: Chromobox protein homolog 1 (Homo sapiens) (UniProt P83916); assay: qHTS Validation Assay for Inhibitors of HP1-beta Chromodomain Interactions with Methylated Histone Tails (AID 488953); note: nearly all actives have a fitted effect of over 50% in size; note: potency is the fitted concentration of half-maximal effect
Outline: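 Disruption of preformed HP1-beta:H3K9me3 peptide complexes (both 50 nM, PBS pH 7.4 with 0.01% Tween-20) is measured by AlphaScreen after 30 min compound exposure at room temperature, using streptavidin donor and nickel chelate acceptor beads at 10 ug/mL final.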

[2] = molecular target: Transient receptor potential cation channel subfamily V member 1 (Homo sapiens) (UniProt Q8NER1); assay: HTS Assay for Compounds that Act as Enhancers of the Vanilloid Receptor 1 (AID 488979)
Outline: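 TRPV1 cells loaded with Fluo-8 calcium dye; compound added and Ca2+ signal (ex 480/em 520 nm) followed 3 min, then capsaicin at EC20 added and read 2 more min to detect enhancement.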

[3] = molecular target: Thyrotropin receptor (Homo sapiens) (UniProt P16473); assay: qHTS Assay for Antagonists of the Thyroid Stimulating Hormone Receptor (AID 488980); note: series mostly up to about 58 µM
Chain of Thyrotropin receptor (Homo sapiens) (P16473 whole entry, looked up): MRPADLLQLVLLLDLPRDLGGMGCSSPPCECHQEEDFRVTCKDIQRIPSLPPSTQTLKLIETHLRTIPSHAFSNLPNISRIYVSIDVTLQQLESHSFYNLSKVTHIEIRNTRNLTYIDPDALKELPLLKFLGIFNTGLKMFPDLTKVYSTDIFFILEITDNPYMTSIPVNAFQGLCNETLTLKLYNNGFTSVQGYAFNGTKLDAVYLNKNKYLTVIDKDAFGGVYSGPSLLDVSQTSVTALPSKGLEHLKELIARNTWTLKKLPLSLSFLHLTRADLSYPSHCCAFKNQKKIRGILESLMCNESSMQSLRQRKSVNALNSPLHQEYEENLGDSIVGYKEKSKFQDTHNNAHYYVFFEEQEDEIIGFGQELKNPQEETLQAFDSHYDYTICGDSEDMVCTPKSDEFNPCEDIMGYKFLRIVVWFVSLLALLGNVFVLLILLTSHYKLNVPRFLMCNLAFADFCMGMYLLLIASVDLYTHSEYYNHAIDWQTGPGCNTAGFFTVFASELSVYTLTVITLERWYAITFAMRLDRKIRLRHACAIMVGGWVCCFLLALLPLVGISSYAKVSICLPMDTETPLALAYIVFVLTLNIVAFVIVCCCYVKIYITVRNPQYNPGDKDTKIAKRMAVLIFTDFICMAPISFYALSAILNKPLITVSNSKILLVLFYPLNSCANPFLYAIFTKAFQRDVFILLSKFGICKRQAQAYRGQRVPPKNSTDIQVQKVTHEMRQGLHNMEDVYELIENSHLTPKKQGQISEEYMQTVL
Outline: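 Inhibition of TSH-stimulated cAMP accumulation was quantified by homogeneous time-resolved FRET in TSHR-transfected HEK293 cells. Agonist: TSH, 4 nM final (EC80).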

[4] = molecular target: D(1A) dopamine receptor (Homo sapiens) (UniProt P21728); assay: HTS Assay for Allosteric Agonists of the Human D1 Dopamine Receptor: Primary Screen for Agonists (AID 488981)
Chain of D(1A) dopamine receptor (Homo sapiens) (P21728 whole entry, looked up): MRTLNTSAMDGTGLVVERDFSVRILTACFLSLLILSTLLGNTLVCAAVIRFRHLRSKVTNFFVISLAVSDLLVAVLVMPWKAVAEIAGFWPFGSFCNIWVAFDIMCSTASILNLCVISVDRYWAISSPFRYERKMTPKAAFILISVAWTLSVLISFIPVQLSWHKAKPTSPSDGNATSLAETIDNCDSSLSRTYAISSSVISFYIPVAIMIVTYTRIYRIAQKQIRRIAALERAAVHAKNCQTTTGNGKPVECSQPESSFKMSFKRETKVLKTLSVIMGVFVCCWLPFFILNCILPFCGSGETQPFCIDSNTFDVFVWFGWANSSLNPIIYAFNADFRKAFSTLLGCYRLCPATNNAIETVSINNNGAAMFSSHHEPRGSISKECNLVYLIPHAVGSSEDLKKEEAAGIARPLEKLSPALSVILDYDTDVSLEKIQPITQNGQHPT
Outline: (§1)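 Tetracycline-induced HEK293 Trex D1 cells with forced coupling to calcium, loaded with no-wash calcium dye; kinetic fluorescence read 180 s after compound addition for agonism, then a further 180 s after an EC20 dopamine challenge for potentiation.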

[5] = molecular target: D(1A) dopamine receptor (Homo sapiens) (UniProt P21728); assay: HTS Assay for Allosteric Agonists of the Human D1 Dopamine Receptor: Primary Screen for Potentiators (AID 488982)
Outline: as §1

[6] = molecular target: D(1A) dopamine receptor (Homo sapiens) (UniProt P21728); assay: HTS Assay for Allosteric Agonists of the Human D1 Dopamine Receptor: Primary Screen for Antagonists (AID 488983);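 note: calcium flux response to an EC80 dopamine challenge measured with no-wash dye; nearly all actives have a fitted effect of over 65% in size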; note: potency is the fitted concentration of half-maximal effect
Outline: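 Kinetic fluorescence at 1 cycle/sec tracked intracellular calcium in force-coupled, tetracycline-inducible HEK293 T-REx D1 cells. Loss of response to an EC80 dopamine dose, given 180 s after compound, marked antagonists.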

[7] = Validation screen for small molecules that induce genotoxicity in human embryonic kidney (HEK293T) cells expressing luciferase-tagged ELG1 (AID 493106)
Outline: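 Cells were dispensed at 2,000 per well, then 23 nL compound or DMSO was pinned in. After 16 hr at 37 °C and 5% CO2, ONE-Glo reagent was added. Luciferase activity was measured following 30 min at room temperature.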

[8] = molecular target: ATPase family AAA domain-containing protein 5 (Homo sapiens) (UniProt Q96QE3); assay: Validation screen for small molecules that inhibit ELG1-dependent DNA repair in human embryonic kidney (HEK293T) cells expressing luciferase-tagged ELG1 (AID 493107); note: nearly all actives have a fitted effect of over 70% in size; note: potency is the fitted concentration of half-maximal effect
Chain of ATPase family AAA domain-containing protein 5 (Homo sapiens) (Q96QE3 whole entry, looked up, the tested form may be a part): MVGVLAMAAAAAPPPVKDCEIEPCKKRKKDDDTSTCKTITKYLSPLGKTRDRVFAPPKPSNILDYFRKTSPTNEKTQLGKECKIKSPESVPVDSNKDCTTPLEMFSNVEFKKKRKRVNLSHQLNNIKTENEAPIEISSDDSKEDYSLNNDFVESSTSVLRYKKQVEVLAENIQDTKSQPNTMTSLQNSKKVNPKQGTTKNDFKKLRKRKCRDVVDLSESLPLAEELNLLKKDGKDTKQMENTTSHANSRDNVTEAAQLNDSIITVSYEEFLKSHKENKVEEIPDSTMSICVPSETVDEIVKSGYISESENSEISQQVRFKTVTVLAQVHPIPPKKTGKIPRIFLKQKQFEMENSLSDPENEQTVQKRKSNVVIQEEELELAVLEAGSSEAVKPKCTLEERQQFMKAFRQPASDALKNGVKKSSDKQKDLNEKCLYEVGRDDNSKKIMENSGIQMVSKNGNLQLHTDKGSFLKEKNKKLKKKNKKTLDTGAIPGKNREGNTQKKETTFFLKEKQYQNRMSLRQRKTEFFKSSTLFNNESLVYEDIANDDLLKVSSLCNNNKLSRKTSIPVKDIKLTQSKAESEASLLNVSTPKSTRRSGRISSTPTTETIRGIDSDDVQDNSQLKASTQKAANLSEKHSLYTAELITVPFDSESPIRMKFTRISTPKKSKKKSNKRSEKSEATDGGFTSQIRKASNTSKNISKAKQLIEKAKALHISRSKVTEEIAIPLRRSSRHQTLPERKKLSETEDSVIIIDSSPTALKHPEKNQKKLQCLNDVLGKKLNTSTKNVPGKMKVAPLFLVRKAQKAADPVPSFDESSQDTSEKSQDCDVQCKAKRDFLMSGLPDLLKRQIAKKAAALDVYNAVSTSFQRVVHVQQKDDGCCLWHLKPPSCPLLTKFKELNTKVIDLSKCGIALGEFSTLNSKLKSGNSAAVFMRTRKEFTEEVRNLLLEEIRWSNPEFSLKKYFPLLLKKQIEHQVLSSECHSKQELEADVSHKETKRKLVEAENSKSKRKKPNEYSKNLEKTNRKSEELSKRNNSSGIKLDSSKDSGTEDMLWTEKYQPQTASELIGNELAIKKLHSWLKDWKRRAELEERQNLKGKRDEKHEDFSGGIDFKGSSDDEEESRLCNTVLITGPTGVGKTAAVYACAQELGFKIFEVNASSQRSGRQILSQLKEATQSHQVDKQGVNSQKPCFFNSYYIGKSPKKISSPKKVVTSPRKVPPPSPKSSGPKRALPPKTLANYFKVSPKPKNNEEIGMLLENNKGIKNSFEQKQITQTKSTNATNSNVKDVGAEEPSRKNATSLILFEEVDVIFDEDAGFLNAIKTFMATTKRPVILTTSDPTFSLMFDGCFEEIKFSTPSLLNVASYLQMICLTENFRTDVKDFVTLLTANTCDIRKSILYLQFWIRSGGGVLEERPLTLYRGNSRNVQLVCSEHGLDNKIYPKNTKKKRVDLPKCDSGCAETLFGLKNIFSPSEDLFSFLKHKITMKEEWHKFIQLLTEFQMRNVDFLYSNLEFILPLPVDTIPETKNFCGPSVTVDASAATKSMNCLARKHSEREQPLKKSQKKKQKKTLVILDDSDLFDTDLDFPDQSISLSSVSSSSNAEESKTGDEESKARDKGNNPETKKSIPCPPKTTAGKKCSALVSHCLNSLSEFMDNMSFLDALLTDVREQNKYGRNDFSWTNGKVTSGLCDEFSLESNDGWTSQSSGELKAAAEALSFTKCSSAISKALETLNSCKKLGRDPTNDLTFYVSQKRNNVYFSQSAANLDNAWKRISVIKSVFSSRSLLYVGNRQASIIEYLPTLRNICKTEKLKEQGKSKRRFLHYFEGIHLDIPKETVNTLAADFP
Outline: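 Cells are dispensed in 1536-well format, then 5-fluorouridine and compound are pinned in. After a 16 hr incubation at 37 °C and 5% CO2, ONE-Glo is added and luciferase measured on a CCD imager.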

[9] = molecular target: Thyrotropin-releasing hormone receptor (Homo sapiens) (UniProt P34981); assay: qHTS for Small Molecule Agonists and Allosteric Enhancers of Human TRH Receptor: Validation Screen for Agonists (AID 493127;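 active = calcium activation more than 3 SD above the typical response in the agonist read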;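 note: intracellular calcium rise by fluo-8 fluorescence before TRH EC20 addition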); settings: TRH receptor agonist cell assay; at 2 µM; stronger effect = higher value
Chain of Thyrotropin-releasing hormone receptor (Homo sapiens) (P34981 whole entry, looked up): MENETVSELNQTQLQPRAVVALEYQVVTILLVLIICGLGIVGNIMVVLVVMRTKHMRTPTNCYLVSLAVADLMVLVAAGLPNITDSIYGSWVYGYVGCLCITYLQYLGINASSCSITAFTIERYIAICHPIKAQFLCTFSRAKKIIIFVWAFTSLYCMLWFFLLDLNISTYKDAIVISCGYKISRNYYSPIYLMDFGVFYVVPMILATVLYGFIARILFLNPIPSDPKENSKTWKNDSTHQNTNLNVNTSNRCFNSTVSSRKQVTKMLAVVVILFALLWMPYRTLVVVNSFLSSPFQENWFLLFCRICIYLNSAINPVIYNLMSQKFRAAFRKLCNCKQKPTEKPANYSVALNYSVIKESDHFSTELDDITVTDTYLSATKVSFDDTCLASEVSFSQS
Outline: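 Compounds are added by online pintool to dye-loaded TRHR cells while fluorescence is recorded every second. A rise in calcium signal during the agonist read marks activation; a later 10 nM TRH addition (EC20) serves the separate enhancer mode.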

[10] = Nrf2 qHTS screen for inhibitors: Validation (AID 493153; active = well fitted inhibition curve with a large enough effect in the main read-out, with a control signal flat, not every such curve was filed as active); settings: Potency: luciferase luminescence; viability change: measured here: cytotoxicity max response
Outline: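 A549 ARE_Fluc, 5% FBS OPTI-MEM; cpd titration, 18-24 h, 37°C/5% CO2. Read 1: CellTiter-Fluor (Ex 405/Em 525), cytotox. Read 2: luciferase lum, Nrf2 activity.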

[11] = molecular target: Peptidyl-prolyl cis-trans isomerase NIMA-interacting 1 (Homo sapiens) (UniProt Q13526); assay: qHTS Validation Assay to Find Inhibitors of Pin1 (AID 504536; active = well fitted inhibition curve with a large enough effect in the polarisation, with a control signal flat, not every such curve was filed as active; the % refers to the polarisation; note: potency is the fitted concentration of half-maximal effect)
Chain of Peptidyl-prolyl cis-trans isomerase NIMA-interacting 1 (Homo sapiens) (Q13526 whole entry, looked up): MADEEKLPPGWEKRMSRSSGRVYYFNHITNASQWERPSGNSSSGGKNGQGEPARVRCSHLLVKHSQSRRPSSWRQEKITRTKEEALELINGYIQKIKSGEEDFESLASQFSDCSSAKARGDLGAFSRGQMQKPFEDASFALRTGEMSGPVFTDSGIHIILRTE
Outline: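 Fluorescence polarization competition: compounds (titration) displace HiFluor-488-labeled Pin1-1b peptide from Pin1 (0.3 uM final) in pH 7.5 HEPES buffer with DTT, 10 min at room temperature; %Activity normalized to no-enzyme wells, curves fitted.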

[12] = Inducers of the Endoplasmic Reticulum Stress Response (ERSR) in human glioma: Validation (AID 504836)
Outline: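 Stably transfected U87-MG glioma cells carrying a GRP78-based luciferase sensor; 16 h compound incubation. Luminescence end-point read 10 min after Bright-Glo addition at room temperature.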

[13] = qHTS for Inhibitors of Cell Surface uPA Generation: Validation Assay (AID 493164);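 note: RAW 264.7 macrophage cells exposed to compound for 18 h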
Outline: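 ATP-Lite luminescence read-out: ATP remains high when uPA activity-dependent LF translocation into the cytoplasm is blocked. RAW 264.7 cells, 18 h compound exposure at 37 C; 7-point titration, 2.45 nM to 38.3 uM final.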

[14] = molecular target: Galactokinase (Homo sapiens) (UniProt P51570); assay: qHTS Validation Assay for Inhibitors of Human Galactokinase (GALK) (AID 493189)
Chain of Galactokinase (Homo sapiens) (P51570 whole entry, looked up): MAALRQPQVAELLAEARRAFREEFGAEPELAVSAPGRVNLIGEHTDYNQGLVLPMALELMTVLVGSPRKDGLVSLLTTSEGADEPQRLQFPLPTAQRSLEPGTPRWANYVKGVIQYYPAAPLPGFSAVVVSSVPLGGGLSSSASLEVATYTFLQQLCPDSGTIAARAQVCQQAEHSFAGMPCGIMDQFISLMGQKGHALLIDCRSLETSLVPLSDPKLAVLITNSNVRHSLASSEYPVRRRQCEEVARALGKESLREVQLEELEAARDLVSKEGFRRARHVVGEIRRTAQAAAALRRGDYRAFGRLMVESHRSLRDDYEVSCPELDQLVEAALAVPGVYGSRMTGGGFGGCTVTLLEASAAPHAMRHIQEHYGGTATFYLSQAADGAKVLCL
Outline: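 Enzyme activity is inferred from ATP consumption: human GALK phosphorylates galactose (100 uM) using 35 uM ATP for 1 h at room temperature, and luciferase-based Kinase-Glo Plus reports unconsumed ATP.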

[15] = Validation screen for small molecules that induce DNA re-replication in SW480 colon adenocarcinoma cells (AID 504364)
Outline: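 Image-based qHTS: compounds were incubated with SW480 cells for 48 hr, nuclei stained with Hoechst, and per-nucleus fluorescence intensity scanned to flag cells with excess DNA content.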

[16] = molecular target: Phosphoglycerate kinase, glycosomal (Trypanosoma brucei brucei) (UniProt P07378); assay: qHTS Validation Assay to Find Inhibitors of Phosphoglycerate Kinase (AID 504547); note: potency is the fitted concentration of half-maximal effect
Chain of Phosphoglycerate kinase, glycosomal (Trypanosoma brucei brucei) (P07378 whole entry, looked up): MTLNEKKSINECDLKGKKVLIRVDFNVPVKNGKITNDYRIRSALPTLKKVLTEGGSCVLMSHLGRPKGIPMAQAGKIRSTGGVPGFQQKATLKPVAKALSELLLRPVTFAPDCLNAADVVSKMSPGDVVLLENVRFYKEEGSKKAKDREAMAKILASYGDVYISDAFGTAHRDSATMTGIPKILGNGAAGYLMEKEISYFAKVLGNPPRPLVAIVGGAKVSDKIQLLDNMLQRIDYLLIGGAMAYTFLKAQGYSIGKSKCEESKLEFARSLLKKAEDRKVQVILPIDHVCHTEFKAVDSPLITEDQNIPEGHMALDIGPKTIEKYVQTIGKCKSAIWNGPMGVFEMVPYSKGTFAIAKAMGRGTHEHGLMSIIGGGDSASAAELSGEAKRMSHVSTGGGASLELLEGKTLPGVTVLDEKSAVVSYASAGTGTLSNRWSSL
Outline: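 Compounds are pinned into the substrate/PGK mixture, and GAPDH (100nM final) is added to start the reaction by producing 1,3-BPG. After 60 minutes at room temperature, Kinase-Glo Plus is added and luminescence is measured 10 minutes later.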

[17] = molecular target: phosphoglycerate mutase (Leishmania major) (UniProt Q4Q090); assay: qHTS Validation Assay to Find Inhibitors of Phosphoglycerate Mutase (AID 504548); settings: Potency: inhibition qHTS; note: series mostly up to about 58 µM
Chain of phosphoglycerate mutase (Leishmania major) (Q4Q090 1-553): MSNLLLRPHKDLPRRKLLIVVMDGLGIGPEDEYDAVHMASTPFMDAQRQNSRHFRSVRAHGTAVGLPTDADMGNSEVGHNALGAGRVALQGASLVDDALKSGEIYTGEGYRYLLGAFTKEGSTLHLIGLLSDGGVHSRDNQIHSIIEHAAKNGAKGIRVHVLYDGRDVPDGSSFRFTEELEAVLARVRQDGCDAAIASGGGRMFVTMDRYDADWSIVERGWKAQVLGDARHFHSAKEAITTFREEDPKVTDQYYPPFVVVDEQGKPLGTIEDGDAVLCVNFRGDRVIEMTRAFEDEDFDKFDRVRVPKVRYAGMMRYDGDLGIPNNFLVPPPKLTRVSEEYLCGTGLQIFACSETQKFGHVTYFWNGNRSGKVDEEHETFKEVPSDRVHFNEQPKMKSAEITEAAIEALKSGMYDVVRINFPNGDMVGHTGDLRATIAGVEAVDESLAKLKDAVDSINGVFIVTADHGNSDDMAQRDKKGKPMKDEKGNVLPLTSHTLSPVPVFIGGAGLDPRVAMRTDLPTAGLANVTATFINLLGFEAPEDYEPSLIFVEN
Outline: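 Lm PGAM 1.25nM final; 100 mM TEA pH 7.6, 5 mM MgCl2, 0.01% Tween-20; 45 min RT; Kinase-GloPlus, 10 min; end-point luminescence. Enzyme-free wells as negative controls.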

[18] = molecular target: Methanococcus maripaludis chaperonin (MmCpn) (UniProt Q6LX38); assay: High-Throughput Screening for Modulators of Cytosolic Chaperonin Activity: MmCpn Primary Screen (AID 488978)
Outline: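 HTRF readout (320 nm excitation, 590/665 nm emission) of ADP generated by 50 nM MmCpn hydrolysing 30 uM ATP during 10 min at 37C; compound preincubated 5 min RT.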

O=C1C=CC(=O)C=C1
Potency [1]: inactive
outcome [2]: inactive
outcome [3]: inactive
Potency [4]: inactive
Potency [5]: inactive
Potency [6]: inactive
Potency [7]: inactive
Potency [8]: inactive
activation [9]: 0.5% (inactive)
Potency [10]: inactive
viability change [10]: -5.52%
Potency [11]: inactive
outcome [12]: inactive

C[Se]C[C@H](N)C(=O)O
Potency [1]: inactive
outcome [2]: inactive
outcome [3]: inactive
Potency [4]: inactive
Potency [5]: inactive
Potency [6]: inactive
Potency [7]: inactive
activation [9]: 0.188% (inactive)
outcome [13]: inactive
outcome [14]: inactive
Potency [15]: inactive
Potency [11]: inactive
Potency [16]: inactive
Potency [17]: inactive
outcome [12]: inactive

CN1CCc2cc(O)cc3c2[C@H]1Cc1ccc(O)c(O)c1-3
Potency [1]: 1.34 µM (active)
outcome [18]: inactive
Potency [4]: inactive
Potency [5]: inactive
Potency [6]: 3.16 µM (active)
Potency [7]: inactive
Potency [8]: 20.6 µM (active)
Potency [10]: inactive
viability change [10]: -1.2%
outcome [13]: inactive
Potency [11]: inactive
Potency [16]: inactive
outcome [12]: inactive

C[C@H](Cc1ccc2c(c1)OC(C(=O)O)(C(=O)O)O2)NC[C@H](O)c1cccc(Cl)c1
Potency [1]: inactive
outcome [18]: inactive
outcome [2]: inactive
Potency [4]: inactive
Potency [5]: inactive
Potency [6]: inactive
Potency [7]: inactive
Potency [8]: inactive
activation [9]: 0.625% (inactive)
Potency [10]: inactive
viability change [10]: 0.983%
outcome [13]: inactive
outcome [14]: inactive
Potency [11]: inactive
Potency [16]: inactive
Potency [17]: inactive
outcome [12]: inactive

CCn1cnc2c(Nc3cccc(Cl)c3)nc(N[C@@H]3CCCC[C@@H]3N)nc21
Potency [1]: 39.8 µM (active)
outcome [18]: inactive
outcome [3]: inactive
Potency [5]: inactive
Potency [6]: inactive
Potency [7]: inactive
Potency [8]: 4.61 µM (active)
activation [9]: 3.88% (inactive)
outcome [14]: inactive
Potency [16]: inactive
Potency [17]: inactive

C=CCN1CC[C@]23c4c5ccc(O)c4O[C@H]2/C(=N/NC(=O)c2ccccc2)CC[C@@]3(O)[C@H]1C5
Potency [1]: inactive
outcome [18]: inactive
outcome [2]: inactive
Potency [4]: inactive
Potency [5]: inactive
Potency [6]: inactive
Potency [7]: inactive
Potency [8]: inactive
activation [9]: 1.44% (inactive)
Potency [10]: inactive
viability change [10]: 7.77%
outcome [13]: inactive
outcome [14]: inactive
Potency [11]: inactive
Potency [16]: inactive
Potency [17]: inactive
outcome [12]: inactive

NC(=O)c1cc(N2CC2)c([N+](=O)[O-])cc1[N+](=O)[O-]
Potency [1]: inactive
outcome [2]: inactive
outcome [3]: inactive
Potency [4]: inactive
Potency [5]: inactive
Potency [6]: inactive
Potency [7]: inactive
Potency [8]: inactive
activation [9]: 0.0625% (inactive)
outcome [13]: inactive
outcome [14]: inactive
Potency [15]: inactive
Potency [11]: inactive
Potency [16]: inactive
Potency [17]: inactive
outcome [12]: inactive

CN(N=O)c1ccc(O)c(O)c1
Potency [1]: 1.58 µM (active)
outcome [2]: inactive
Potency [4]: inactive
Potency [5]: inactive
Potency [6]: inactive
Potency [7]: inactive
Potency [8]: inactive
activation [9]: -0.438% (inactive)
Potency [10]: inactive
viability change [10]: 0.531%
outcome [13]: inactive
outcome [14]: inactive
Potency [15]: inactive
Potency [11]: 4.78 µM (active)
Potency [16]: 6.01 µM (active)
Potency [17]: inactive
outcome [12]: inactive

COc1ccc2c(c1)/C(=C/c1cnc[nH]1)C(=O)N2
Potency [1]: inactive
outcome [18]: inactive
outcome [2]: inactive
Potency [4]: inactive
Potency [5]: inactive
Potency [6]: inactive
activation [9]: 0.562% (inactive)
outcome [13]: inactive
outcome [14]: inactive
Potency [11]: inactive
Potency [16]: inactive
outcome [12]: inactive
